{"source": "PubChem BioAssay (NCATS)", "note": "Activity calls are given as the source filed them. Entries that show only a call come without a potency. The call rests on the fitted dose curve; in most records, active means well fitted inhibition curve with a large enough effect; inconclusive means small, poorly fitted or top-dose-only effect; inactive means flat fitted curve, though single readings scatter.", "data": [{"molecular_target": "Luciferin 4-monooxygenase (Photinus pyralis) (UniProt P08659)", "assay": "Primary firefly luciferase (FLuc) qHTS assay for identification of artifact compounds. (AID 1845220); further: nearly all actives have a fitted effect of over 60% in size", "details": "purified firefly luciferase, luminescence, 5 min; series mostly up to 54.1 µM", "outline": "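qHTS, 15 min compound preincubation with substrate (10 uM luciferin, 10 uM ATP) at RT, then 10 nM FLuc; 5 min; luminescence; % inhibition vs no-enzyme/DMSO controls, 4-parameter Hill fit.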", "values": [{"molecule": "COC(=O)N1CCN(C(=O)Cc2ccc(Cl)c(Cl)c2)[C@@H](CN2CCCC2)C1", "Potency": "inactive"}, {"molecule": "COc1cc2c(cc1OC)[C@@]13CCN4CC5=CCO[C@H]6CC(=O)N2[C@H]1[C@H]6[C@H]5C[C@H]43", "Potency": "inactive"}, {"molecule": "C[C@H]1O[C@@H](O[C@H]2C[C@@H](O)[C@]3(CO)C4C(CC[C@]3(O)C2)[C@@]2(O)CC[C@H](C3=CC(=O)OC3)[C@@]2(C)C[C@H]4O)[C@@H](O)[C@@H](O)[C@H]1O", "note": "(stereo partly specified)", "Potency": "inactive"}, {"molecule": "COc1c(C(C)C)cc2c(c1O)[C@@]1(C(=O)O)CCCC(C)(C)C1CC2", "note": "(stereo partly specified)", "Potency": "inactive"}, {"molecule": "CC(CCc1ccc(O)cc1)O[C@@H]1O[C@H](CO[C@H]2OC[C@](O)(CO)[C@H]2O)[C@@H](O)[C@H](O)[C@H]1O", "note": "(stereo partly specified)", "Potency": "inactive"}, {"molecule": "CC(=O)OC1CC(O)C(C)(C)C2CC(OC(C)=O)C3(C)C(CCC4(C)C(c5ccoc5)C(=O)C5OC543)C12C", "note": "(stereo unspecified)", "Potency": "inactive"}, {"molecule": "N#CC(OC1OC(COC2OC(CO)C(O)C(O)C2O)C(O)C(O)C1O)c1ccccc1", "note": "(stereo unspecified)", "Potency": "inactive"}, {"molecule": "COC(=O)[C@@]12C(=O)C(C)C(=O)[C@]1(C)C(C)=C[C@H]1[C@]3(C=O)CC[C@H](OC(C)=O)C(C)(C)[C@H]3CC[C@@]12C", "note": "(stereo partly specified)", "Potency": "inactive"}, {"molecule": "CN(C(=O)Cc1ccccc1)C(CN1CCCC1)c1ccccc1", "note": "(stereo unspecified)", "Potency": "inactive"}, {"molecule": "CCN1CC2(COC)C3[C@@H](OC)C4C1C3(C1C[C@]3(O)[C@H](OC(=O)c5ccccc5)C1[C@]4(OC(C)=O)[C@@H](O)[C@@H]3OC)[C@H](OC)C[C@H]2O", "note": "(stereo partly specified)", "Potency": "inactive"}, {"molecule": "CC1C/C=C/C(O)C(O)CC/C=C/c2cc(O)cc(O)c2C(=O)O1", "note": "(stereo unspecified)", "Potency": "inactive"}, {"molecule": "CCC1NC(=O)C2C(Cl)C(Cl)CN2C(=O)C(C(C)O)NC(=O)CC(c2ccccc2)NC(=O)C(CO)NC1=O", "note": "(stereo unspecified)", "Potency": "inactive"}, {"molecule": "CCN1C[C@]2(COC)[C@H](O)C[C@H](OC)[C@]34[C@@H]5C[C@]6(O)[C@H](OC(=O)c7ccccc7)[C@@H]5[C@@](O)([C@H]([C@H](OC)[C@H]23)[C@@H]14)[C@@H](O)[C@@H]6OC", "Potency": "inactive"}, {"molecule": "COc1cc(C(=O)O[C@H]2[C@@H]3C=CO[C@@H](O[C@@H]4O[C@H](CO)[C@@H](O)[C@H](O)[C@H]4O)[C@@H]3[C@@]3(CO)O[C@@H]23)ccc1O", "Potency": "inactive"}, {"molecule": "C=CC(C)(O)CC/C=C(\\C)C(=O)O[C@H]1[C@H](O)[C@@H](CO)O[C@@H](OC(=O)[C@]23CCC(C)(C)CC2C2=CCC4[C@@]5(C)CC[C@H](O[C@@H]6O[C@H](CO[C@@H]7OC[C@H](O)[C@H](O)[C@H]7O[C@@H]7OC[C@@H](O)[C@H](O)[C@H]7O)[C@@H](O)[C@H](O)[C@H]6O)C(C)(C)C5CC[C@@]4(C)[C@]2(C)CC3)[C@@H]1OC1OC(C)C(O[C@@H]2OC[C@@H](O)[C@H](O[C@@H]3OC[C@@H](O)[C@H](O)[C@H]3O)[C@H]2O)C(O)C1O", "note": "(stereo partly specified)", "outcome": "inactive [at 11.6 µM]"}, {"molecule": "CN(C)CCc1c[nH]c2ccc(CN3CCN(C)S3(=O)=O)cc12", "Potency": "inactive"}, {"molecule": "CC(=O)O[C@H]1C[C@@H](OC(C)=O)C(C)(C)C2C[C@@H](O)[C@]3(C)C(CC[C@@]4(C)[C@H](C5=CC(=O)OC5O)C[C@H]5O[C@]543)[C@]21C", "note": "(stereo partly specified)", "Potency": "inactive"}, {"molecule": "CC1=CC2/C=C(\\C)CCC(O)C3OC(C)(C)OC3CC(=O)OC23C(=O)NC(CC(C)C)C3C1C", "note": "(stereo unspecified)", "Potency": "inactive"}, {"molecule": "CCCN1CCO[C@H]2c3cc(O)ccc3OC[C@@H]21", "Potency": "inactive"}, {"molecule": "CN1C(=O)c2ccccc2NC(=O)[C@]12O[C@@H]2c1ccccc1", "Potency": "inactive"}, {"molecule": "Cc1cccc(NC(=O)N[C@@H]2N=C(c3ccccc3)c3ccccc3N(C)C2=O)c1", "Potency": "inactive"}, {"molecule": "C[C@@]1(C(=O)O)CC[C@]2(C)CC[C@]3(C)C4=CC(=O)c5cc(O)c(O)cc5[C@]4(C)CC[C@@]3(C)[C@@H]2C1", "Potency": "inactive"}, {"molecule": "CN1C(=O)c2ccccc2NC(=O)C1Cc1ccccc1", "note": "(stereo unspecified)", "Potency": "inactive"}, {"molecule": "Cc1c(Cl)cccc1S(=O)(=O)Nc1nc(CC(=O)N2CCN(C)CC2)cs1", "Potency": "inactive"}, {"molecule": "COC1CC(O[C@H]2CC[C@]3(C=O)C4CC[C@]5(C)[C@@H](C6=CC(=O)OC6)CC[C@]5(O)[C@@H]4CC[C@]3(O)C2)OC(C)C1O[C@@H]1O[C@H](CO)[C@@H](O)[C@H](O)[C@H]1O", "note": "(stereo partly specified)", "Potency": "inactive"}, {"molecule": "CCc1[nH]c2ccc(OC)cc2c1CCN(C)C", "Potency": "inactive"}, {"molecule": "COC(=O)C1(C)CCC(O)C2(C)c3cc(O)c(C(C)C)cc3C(O)C(OC(C)=O)C12", "note": "(stereo unspecified)", "Potency": "inactive"}, {"molecule": "COCC1OC(=O)c2coc3c2C1(C)C1=C(C3=O)C2CCC(=O)C2(C)CC1O", "note": "(stereo unspecified)", "Potency": "inactive"}, {"molecule": "CN[C@H]1[C@H](O)[C@H](O[C@@H]2[C@@H](O)[C@H](O[C@H]3O[C@H]([C@H](C)O)[C@@H](O)[C@H](O)[C@H]3N)[C@@H](N)C[C@H]2N)OC[C@@]1(C)O", "Potency": "inactive"}, {"molecule": "CC(C)(O)[C@H]1O[C@H]2CC[C@@]3(C)[C@@](O)(CC[C@H]4Cc5c([nH]c6ccccc56)[C@@]43C)C2=CC1=O", "Potency": "inactive"}, {"molecule": "C=C[C@H]1CN2CC[C@H]1C[C@@H]2[C@@H](O)c1ccnc2ccccc12", "Potency": "inactive"}, {"molecule": "Cc1cn(C[C@H](N)C(=O)O)c(=O)n(Cc2cc(-c3ccccc3)sc2C(=O)O)c1=O", "Potency": "inactive"}, {"molecule": "COC1CC(OC2CCC3(C)C(CCC4C3CCC3(C)C(C5=CC(=O)OC5)C(OC(C)=O)CC43O)C2)OC(C)C1OC1OC(CO)C(O)C(O)C1O", "note": "(stereo unspecified)", "Potency": "inactive"}, {"molecule": "C[C@@](O)(COc1ccc(C#N)cc1)C(=O)Nc1ccc(C#N)c(C(F)(F)F)c1", "Potency": "inactive"}, {"molecule": "C[C@@H]1C(=O)O[C@H]2[C@H](O)[C@@]34[C@@H]5OC(=O)[C@@]3(O[C@@H]3OC(=O)[C@@H](O)[C@@]34[C@H](C(C)(C)C)[C@H]5O)[C@@]12O", "Potency": "inactive"}, {"molecule": "COC1CC(=O)C23C(=O)NC(CC(C)C)C2C(C)=C(C)C(OO)C3/C=C(\\C)CCC(O)C1O", "note": "(stereo unspecified)", "Potency": "inactive"}]}]}
